Measured values published in a collection of fitness landscapes (doi:10.1126/science.1257360).
The full ranking holds about 140,000 sequences; the median of “enrichment ratio after two sorts for PhoP signalling” is about 0, and the highest 2% start at about 11. Many of the other results were omitted from the sample, so the highest values are more common in it than they were.

B1: PhoQ; a variant is named by its letters at X, in order, P23837 (parent)
chain: MKKLLRLFFPLSLRVRFLLATAAVVLVLSLAYGMVALIGYSVSFDKTTFRLLRGESNLFYTLAKWENNKLHVELPENIDKQSPTMTLIYDENGQLLWAQRDVPWLMKMIQPDWLKSNGFHEIEADVNDTSLLLSGDHSIQQQLQEVREDDDDAEMTHSVAVNVYPATSRMPKLTIVVVDTIPVELKSSYMVWSWFIYVLSANLLLVIPLLWVAAWWSLRPIEALAKEVRELEEHNRELLNPATTRELTSLVRNLNRLLKSERERYDKYRTTLTDLTHSLKTPLXXLQXXLRSLRSEKMSVSDAEPVMLEQISRISQQIGYYLHRASMRGGTLLSRELHPVAPLLDNLTSALNKVYQRKGVNISLDISPEISFVGEQNDFVEVMGNVLDNACKYCLEFVEISARQTDEHLYIVVEDDGPGIPLSKREVIFDRGQRVDTLRPGQGVGLAVAREITEQYEGKIVAGESMLGGARMEVIFGRQHSAPKDE

Variants of: B1
Test: enrichment ratio after two sorts for PhoP signalling (ratio (wild type AVST 3.29)); higher = more functional
Conditions: with PhoP (E. coli)

Variant | enrichment ratio
LLVY | ≤ 0.25
YYRY | ≤ 0.25
RSKL | ≤ 0.25
EIAA | ≤ 0.25
SNVV | 7.87
ACTL | 15.2
ACTK | 4.69
AGAW | ≤ 0.25
PHQA | ≤ 0.25
GVCW | 11.5
GQCG | 16.6
GQWG | ≤ 0.25
GQCS | 4.33
NVCW | ≤ 0.25
GQCE | 21.9
PWCG | ≤ 0.25
GTCG | 7.53
GNCW | ≤ 0.25
GQCI | 2.43
PNCG | ≤ 0.25
GVCG | 12.7
TNLK | ≤ 0.25
EITI | ≤ 0.25
RPCA | ≤ 0.25
WVGL | ≤ 0.25

Variant | enrichment ratio
NTRE | ≤ 0.25
RRCS | ≤ 0.25
NLFK | ≤ 0.25
SDVW | ≤ 0.25
PHGP | ≤ 0.25
TMNC | 15.3
QPGC | ≤ 0.25
KMNC | ≤ 0.25
FFGC | ≤ 0.25
TMNK | ≤ 0.25
DMNC | ≤ 0.25
QGGC | 19.5
TMTC | 13.5
TMGC | 11.3
TMPC | ≤ 0.25
NHGC | ≤ 0.25
KCGC | ≤ 0.25
EFVE | ≤ 0.25
GASP | ≤ 0.25
HAHN | ≤ 0.25
TMLC | 13.8
MITC | ≤ 0.25
VEGC | ≤ 0.25
TMPP | ≤ 0.25
DMLC | ≤ 0.25

Variant | enrichment ratio
GMGC | ≤ 0.25
TMGA | 17.5
TCGC | 23.2
NMLC | ≤ 0.25
MEGC | ≤ 0.25
MIGC | 41.4
TMGQ | 5.04
ATVL | 4.07
EFKF | ≤ 0.25
SCEM | ≤ 0.25
TMPI | ≤ 0.25
AIGC | 5.62
TMKR | ≤ 0.25
THGC | 5.27
TMCR | 20.7
AQGC | 12.4
CFGC | ≤ 0.25
TMQR | 8.83
NQGC | ≤ 0.25
TMTS | 11.7
TGGC | 11.2
TMWA | ≤ 0.25
RMSH | ≤ 0.25
QWWT | ≤ 0.25
TGKL | ≤ 0.25

Variant | enrichment ratio
NNCI | ≤ 0.25
HTDV | ≤ 0.25
IQST | ≤ 0.25
SVER | ≤ 0.25
HCRQ | ≤ 0.25
NKWN | ≤ 0.25
LTGC | ≤ 0.25
SRGC | ≤ 0.25
SSGC | 13.8
VGGC | ≤ 0.25
KAGC | ≤ 0.25
FDGC | ≤ 0.25
TAGC | 13.9
KSGC | ≤ 0.25
TDGC | 17.1
MLHI | 1.88
WSGR | ≤ 0.25
TCPW | ≤ 0.25
LTCV | ≤ 0.25
RIDL | ≤ 0.25
TYQH | ≤ 0.25
CKSI | ≤ 0.25
WTRS | ≤ 0.25
TFHR | ≤ 0.25
YNLV | 1.85

Variant | enrichment ratio
DWIL | ≤ 0.25
NHQY | ≤ 0.25
TQSY | 12.3
SHQY | ≤ 0.25
TQII | 15.7
THQY | 15
FQAY | ≤ 0.25
DWSY | ≤ 0.25
TQAY | 17
LAAY | ≤ 0.25
FQII | ≤ 0.25
TQID | ≤ 0.25
NVSY | ≤ 0.25
EFDW | ≤ 0.25
DSGT | ≤ 0.25
HYAH | ≤ 0.25
YAPS | 0.949
YQLH | 0.516
HVYR | ≤ 0.25
TQQY | 15.1
LAQY | ≤ 0.25
TSQY | 13.5
SPQY | ≤ 0.25
KSQY | ≤ 0.25
TVQY | 19.2

Variant | enrichment ratio
NVQY | ≤ 0.25
TQEY | ≤ 0.25
MMQY | ≤ 0.25
VSHP | ≤ 0.25
ARTY | ≤ 0.25
IGHH | 2.36
LVAL | ≤ 0.25
YMKE | ≤ 0.25
RLRC | ≤ 0.25
FQML | 0.396
VYML | ≤ 0.25
YSML | 14.4
RSML | ≤ 0.25
VTEL | ≤ 0.25
VSML | 15.7
VTML | 15.3
QSML | 3.2
FSML | 12.7
VFML | ≤ 0.25
LPWT | ≤ 0.25
DNAA | ≤ 0.25
DPIA | ≤ 0.25
GRAC | ≤ 0.25
NSML | 4.86
KSML | ≤ 0.25

Variant | enrichment ratio
TSML | 17.8
PARS | ≤ 0.25
QYPA | ≤ 0.25
YART | ≤ 0.25
QKCC | ≤ 0.25
NVGG | ≤ 0.25
TVGG | 16.2
PVGG | ≤ 0.25
HCGQ | ≤ 0.25
TVGQ | 15.3
KIGQ | ≤ 0.25
ELLA | ≤ 0.25
RCNM | ≤ 0.25
THRA | ≤ 0.25
PAWH | ≤ 0.25
THDV | ≤ 0.25
RHTL | ≤ 0.25
RIQT | ≤ 0.25
TIQT | 12.7
TGCT | 1.82
AKTS | 5.9
GNCT | 10.8
KRQT | ≤ 0.25
TEQT | 23.1
NEQT | ≤ 0.25

Variant | enrichment ratio
TKTS | 11.9
MKTS | ≤ 0.25
GGCT | 15.6
AIQT | ≤ 0.25
QLVG | ≤ 0.25
ADVM | 6.88
KTVF | ≤ 0.25
GTKH | ≤ 0.25
IWLA | ≤ 0.25
TKCT | 38.2
HKCT | ≤ 0.25
KKCT | ≤ 0.25
KRCT | ≤ 0.25
KDQT | ≤ 0.25
TDCT | 14.8
TRCT | 18.2
TDQT | 34.2
FDCT | ≤ 0.25
ADCT | ≤ 0.25
HRCT | ≤ 0.25
ADQT | ≤ 0.25
